Molecules are shown by their SMILES. The whole screen tested about 48,000 compounds, of which about 160 (0.33%) were called active. This is one part of a sample in which actives are shown more often than they occur. Unmarked numbers belong to inactive results.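 Rule for the calls: active = survival measured by cellular ATP above 50% at 15 µg/ml in the first screen; inactive = the rest.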

The nature of this test: protection against thapsigargin ER stress killing – CSM14.1 cells, ATP luminescence, primary screen (AID 1010).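 Note: cell death triggered by about 15 µM thapsigargin; ATP read 24 h after thapsigargin was added; plate controls were thapsigargin with DMSO for no effect and DMSO without thapsigargin for full effect.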 Particulars: CSM14.1 thapsigargin ER stress survival, active compounds read high, screened at 15 µg/mL (by protocol).
As to `CCc1cccc(C)c1NC(=O)c1ccc(C)c([N+](=O)[O-])c1`, the relative survival (cellular ATP) was 0.4%.
The figure for `COc1ccc2ccccc2c1-c1cc(C(=O)NN)[nH]n1` is -1%.
For the molecule `COc1cc(OC)cc(C(=O)N2CCN(C)CC2)c1`, the relative survival (cellular ATP) is 4.1%.
For the molecule `NC(=O)c1ccccc1N=Cc1ccccc1[N+](=O)[O-]`, the relative survival (cellular ATP) was 1.7%.
The figure for `CCOc1ccc(/C=N/N2CCN(c3ccccc3OC)CC2)cc1OC` is 5.2%; for `COc1ccccc1/C=N/NC(=O)c1cc(C23CC4CC(CC(C4)C2)C3)[nH]n1` it is 3%; for `Cc1ccc(C2=NNC(c3ccc(Cl)cc3Cl)S2)cc1` (stereo not given) it is -7.4%.
As to `O=C(NCCc1ccccc1)/C(=C/c1ccc(-c2cccc([N+](=O)[O-])c2)o1)NC(=O)c1ccccc1`, the relative survival (cellular ATP) is 8.1%.
The figure for `COc1ccc(NC2SC(=O)NC2=O)cc1` (stereo not given) is 11.7%; for `CSCCOC(=O)COc1ccc(/C=N/NC(=O)c2ccc(CN3CCOCC3)cc2)cc1` it is 9.5%.
To `COc1ccc(C2CC(c3cccs3)=NN2c2ccc(F)cc2)cc1OC` (stereo not given) belongs 3.6%; to `CCN1C(=O)/C(=C/c2ccc(NC(=O)c3ccc4ncccc4c3)cc2)SC1=S`, 8.8%; to `COC(=O)c1ccc(/C=C2\SC(=S)N(CCCC(=O)Nc3nccs3)C2=O)cc1`, -4%.
Regarding `CCc1c(C)sc(NC(=O)CCc2ccc(OC)cc2)c1C#N`, the relative survival (cellular ATP) is 4.9%.
With `CC1(C)CC(=O)C2=C(C1)NC1=C(C(=O)CC(C)(C)C1)C2c1ccccc1Cl`, the relative survival (cellular ATP) was 9.2%.
The figure for `Cc1cc(Cl)ccc1NC(=O)CCc1ccccc1` is 5.6%; for `CCOc1ccc(-n2c(O)c(C=C3C=CC=N3)c(=O)[nH]c2=O)cc1` it is 2.3%.
`Cc1ccc(C(=O)Nc2ccc(Cl)cc2)o1`: the relative survival (cellular ATP) is 2.1%.
Consider `COc1cc(C2NC(=S)NC(C)=C2C(=O)Nc2ccccc2)ccc1O` (stereo not given), for which the relative survival (cellular ATP) was 3.8%.
To `CN1C(=O)C(=Cc2cc(Br)c(O)c(I)c2)C(=O)N(C)C1=O` belongs -1%; to `CCOc1nc(-c2ccccc2)cc(-c2ccc(Br)cc2)n1`, 1.9%; to `OC1(C#Cc2ccccc2)CCN(Cc2ccccc2)CC1`, -6%.
With `O=C(CCCN1C(=O)c2cccc3cccc(c23)C1=O)N1CCN(Cc2ccc3c(c2)OCO3)CC1`, the relative survival (cellular ATP) is 77.5% (active).
For `COc1cccc(C(=O)Nc2ccccc2C(F)(F)F)c1`, the relative survival (cellular ATP) is 5.4%.
The figure for `COc1cc(/C=C2/NC(=S)NC2=O)ccc1OCc1ccccc1Cl` is 1.9%.
The figure for `COc1cc(NC(=O)COc2ccc(Br)cc2C(C)(C)C)c(OC)cc1Cl` is 11.7%; for `COc1ccc(C2CC(C(F)(F)F)n3nc(C(=O)NCCc4ccccc4)c(Cl)c3N2)cc1OC` (stereo not given) it is 2.7%.
To `CCCCOC(=O)C1=C(C)NC2=C(C(=O)CC(c3ccccc3)C2)C1c1ccc(O)c([N+](=O)[O-])c1` (stereo not given) belongs 3.8%; to `CC(=O)Nc1ccc(S(=O)(=O)Nc2ccc(Br)c(Cl)c2)cc1`, 5.8%; to `Cc1cc(=O)oc2cc(OCC(=O)OCc3ccccc3)ccc12`, 1.2%.

For the origin of these results see PubChem BioAssay AID1010 (Sanford-Burnham Center for Chemical Genomics, 2008).
